Hits are enriched below; roughly 12% of the tested compounds scored in any of these assays.
BAZ2B block: qHTS Assay for Inhibitors of BAZ2B; 360,000 tested, 4.4% active; Potency, µM (series often up to 114 µM), inactives show top-dose activity change, negative = inhibition, usual class: inhibitors; AlphaScreen BAZ2B-H3K14Ac peptide displacement; also: % is scaled to controls: 0 for no effect and ±100 for the full control effect; nearly all actives have a fitted effect of over 60% in size
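Complex of BAZ2B and biotin-H3K14Ac (50 nM apiece) forms over 30 min at RT, then faces library compounds up to 110 uM for another 30 min; AlphaScreen beads added, 20 min dark incubation, luminescence read.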
L3MBTL1 block: qHTS Assay for the Inhibitors of L3MBTL1 | Potency, µM (highest dose often 57.1 µM), for inactives: at the top dose activity, negative = inhibition, most hits filed as inhibitors | 230,000 tested, 0.66% active | AlphaScreen L3MBTL1–H3K9me1 peptide binding; also: % is scaled to controls: 0 for no effect and ±100 for the full control effect; nearly all actives have a fitted effect of over 60% in size
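Read-out is AlphaScreen signal from streptavidin donor and nickel chelate acceptor beads (10 ug/mL final each) bridging L3MBTL1 (50 nM) and biotinylated K9-monomethylated H3(1-15) peptide (75 nM), after 30 min compound exposure at room temperature.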
JMJD2A Tudor: qHTS Assay for Inhibitors of JMJD2A-Tudor Domain | 390,000 tested, 4.4% active | Lysine-specific demethylase 4A (Homo sapiens), O75164 | AlphaScreen JMJD2A-Tudor / H3K4me3 peptide binding | Potency, µM (series often up to 114 µM), for the others: at the top dose activity change, negative = inhibition, usual class: inhibitors; also: % is scaled to controls: 0 for no effect and ±100 for the full control effect; nearly all actives have a fitted effect of over 50% in size
G9a block: qHTS Assay for Inhibitors of Histone Lysine Methyltransferase G9a; G9a H3K9 monomethylation, AlphaScreen, 2 h; Potency, µM (series often up to 102 µM), without a hit: at the highest dose activity, negative = inhibition, hits mostly inhibitors; 350,000 tested, 8.8% active; AID 504332, 2011; also: % is scaled to controls: 0 for no effect and ±100 for the full control effect; nearly all actives have a fitted effect of over 75% in size
Target sequence (Q96KQ7 913-1193 limits assumed): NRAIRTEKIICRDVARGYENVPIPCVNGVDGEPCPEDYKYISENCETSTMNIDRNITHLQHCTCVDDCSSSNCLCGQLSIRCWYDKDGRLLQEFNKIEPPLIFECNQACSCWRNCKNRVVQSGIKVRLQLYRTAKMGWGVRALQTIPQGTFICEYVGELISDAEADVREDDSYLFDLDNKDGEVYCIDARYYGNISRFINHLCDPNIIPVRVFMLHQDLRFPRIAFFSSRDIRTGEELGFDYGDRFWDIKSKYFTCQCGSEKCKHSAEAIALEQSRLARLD
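AlphaScreen detection with an anti-monomethyl H3K9 antibody quantified product after a 2 h room-temperature reaction containing 500 nM biotinylated H3K9 peptide, 20 µM SAM and 20 nM enzyme, which had been preincubated 15 min with compound.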
Sfp inh: qHTS Assay for Inhibitors of Bacillus subtilis Sfp phosphopantetheinyl transferase (PPTase); Potency, µM, for the others: largest response in the series, negative = inhibition, hits mostly inhibitors; AID 1490, 2009; Biochemical Sfp PPTase activity, qHTS; 310,000 tested, 3.5% active;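 also: the enzyme is Sfp with the accession as filed and its product quenches rhodamine fluorescence; 0% = enzyme reaction without inhibitor and -100% = no enzyme wells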
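Compounds were incubated with enzyme (final 15 nM) for 15 min at room temperature before substrate addition started the reaction. Fluorescence at 525 nm excitation, 598 nm emission was recorded immediately and after 30 minutes.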
HP1b chromo inh: HTS for Inhibitors of HP1-beta Chromodomain Interactions with Methylated Histone Tails | AlphaScreen HP1-beta / biotin-H3K9me3 peptide binding | Potency, µM (series often up to 114 µM), inactives show top-dose activity change, negative = inhibition, actives largely listed as inhibitors | 390,000 tested, 0.56% active | AID 540317, 2011; also: nearly all actives have a fitted effect of over 70% in size
Target sequence (P83916 whole entry, looked up): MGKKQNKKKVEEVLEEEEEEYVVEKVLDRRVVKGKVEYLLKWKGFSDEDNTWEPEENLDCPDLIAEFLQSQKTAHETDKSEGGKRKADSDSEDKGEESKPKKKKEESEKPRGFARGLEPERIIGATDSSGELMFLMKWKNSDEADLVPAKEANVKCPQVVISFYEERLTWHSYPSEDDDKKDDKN
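AlphaScreen: HP1-beta (50 nM) preformed 30 min with biotin-H3(1-18)K9me3 peptide (50 nM) in PBS pH 7.4, 0.01% Tween-20. Compound added for 30 min at RT, then streptavidin donor/nickel chelate acceptor beads (10 ug/mL) for 30 min.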
* marks the source's active call; other numbers are inactive results; [ ] = another dose, or the depositor's remark. Calls follow the shape of the dose curve; as a rule, active = well fitted curve in the direction sought with a large enough effect; inconclusive = small, poorly fitted or top-dose-only effect, or another doubt; inactive = no such curve, though single readings can be large; an effect the other way counts as inactive or inconclusive. Potency is read from the fitted curve at half-maximal effect.

Results for Clc1ccccc1CN1CCN(c2ccccc2)CC1 ?
BAZ2B block: 50µM*; JMJD2A Tudor: 3.5µM*; G9a block: inconclusive; Sfp inh: -11%; HP1b chromo inh: inconclusive

Results for NC(=O)CI ?
G9a block: 2.4µM*

What do the screens show for `O=C(NCNC(=O)N[C@H]1C(=O)NC(=O)N1CO)N[C@H]1C(=O)NC(=O)N1CO`?
G9a block: 31%[21.5 µM]; Sfp inh: 12%

How did CN[C@@H](C)[C@H]1CC[C@@H](N)[C@@H](O[C@@H]2[C@@H](O)[C@@H](O[C@H]3OC[C@@](C)(O)[C@@H](NC)[C@@H]3O)[C@H](N)C[C@@H]2N)O1 (tested in a mixture with another compound) do in these assays?
G9a block: 31%[21.5 µM]; Sfp inh: 8%

Results for O=c1[nH]c2ccccc2n1CCCN1CCC(n2c(=O)[nH]c3cc(Cl)ccc32)CC1 ?
BAZ2B block: -27%; L3MBTL1 block: -1%; JMJD2A Tudor: -18%; G9a block: 21%[59 µM]; Sfp inh: 5%; HP1b chromo inh: inconclusive

What do the screens show for `O=C1NCCOC(=O)[C@H](Cc2ccc(F)cc2)CC/C=C/C[C@@H]1CC(=O)N(CCO)Cc1ccccc1`?
L3MBTL1 block: 6%; JMJD2A Tudor: -11%; HP1b chromo inh: 44%

What do the screens show for `O=C(NC1CCCCCC1)c1ccc[nH]c1=S`?
BAZ2B block: -4%; JMJD2A Tudor: 5µM*; G9a block: 2.5µM*; Sfp inh: inconclusive; HP1b chromo inh: inconclusive

How did Cc1[nH]c2ccccc2c1CN1CCCCC1 do in these assays?
JMJD2A Tudor: -13%; HP1b chromo inh: 3%

Results for C#CCOS(=O)OC1CCCCC1Oc1ccc(C(C)(C)C)cc1 (centres undefined) ?
Sfp inh: 4%

Results for Nc1ccc2cc(Br)ccc2c1 ?
JMJD2A Tudor: inconclusive; G9a block: 50µM*; Sfp inh: -15%; HP1b chromo inh: inconclusive

Results for CCOc1cccc(OCC)c2c(C)[n+](CC3CCCO3)c(C)c1-2 (centres undefined) ?
BAZ2B block: 25µM*; JMJD2A Tudor: 35µM*; G9a block: inconclusive; Sfp inh: 56µM*; HP1b chromo inh: -1%

Results for COC(=O)C1=C(c2ccccc2OCc2ccccc2)C[C@@H]2CC[C@H]1N2C(=O)NCc1ccc(N(C)C)cc1 ?
BAZ2B block: 28µM*; L3MBTL1 block: inconclusive; JMJD2A Tudor: 20µM*; G9a block: -6%[0.501 µM]; HP1b chromo inh: -23%

How did N[C@@H](CCCCP(=O)(O)O)C(=O)O do in these assays?
Sfp inh: -7%

Results for CCOC(=O)c1sc(/N=C/c2c(O)n(-c3ccccc3)c(=O)[nH]c2=O)c(C#N)c1C ?
BAZ2B block: inconclusive; JMJD2A Tudor: inconclusive; G9a block: inconclusive; Sfp inh: 50µM*; HP1b chromo inh: inconclusive

What do the screens show for `CCOP(=O)(Cc1cc(C(=O)CC)c(C)o1)OCC`?
BAZ2B block: -5%; L3MBTL1 block: -4%; JMJD2A Tudor: 9%; G9a block: 8.9µM*; Sfp inh: inconclusive; HP1b chromo inh: 55%

What do the screens show for `O=C(O)Cn1cc(/C=C2\C(=O)NC(=O)N(c3ccc(F)cc3)C2=O)c2ccccc21`?
BAZ2B block: -23%; L3MBTL1 block: 3%; G9a block: 50µM*; Sfp inh: -4%

Results for Cc1ccc2nsnc2c1-n1c(C)nc2ccccc2c1=O ?
BAZ2B block: -2%; L3MBTL1 block: 3%; JMJD2A Tudor: -7%; G9a block: inconclusive; Sfp inh: 2%; HP1b chromo inh: 23%

What do the screens show for `CCOc1ccc(N)cc1`?
JMJD2A Tudor: -27%; HP1b chromo inh: 15%

How did Nc1ncnc2c1nc(Sc1ccc(Cl)cc1)n2[C@@H]1O[C@@H]2COP(O)(=S)O[C@H]2[C@H]1O (some centres undefined) do in these assays?
Sfp inh: 2%

How did Nc1cc(Cl)c2nonc2c1[N+](=O)[O-] do in these assays?
BAZ2B block: 13%; L3MBTL1 block: -2%; JMJD2A Tudor: -13%; G9a block: 32µM*; Sfp inh: -17%; HP1b chromo inh: 42%

What do the screens show for `COc1ccc(C(=O)Nc2ccc(Cl)cc2C(=O)c2ccccc2)c(OC)c1`?
BAZ2B block: -5%; JMJD2A Tudor: -7%; G9a block: -9%[59 µM]; HP1b chromo inh: 23%

How did O=C(Cc1ccccc1)N1CCN(Cc2ccc(F)cc2)CC1 do in these assays?
BAZ2B block: 79µM*; L3MBTL1 block: -11%; JMJD2A Tudor: 10µM*; Sfp inh: -23%; HP1b chromo inh: inconclusive

Results for COC(=O)C1=C(c2cccc(OCc3ccccc3)c2)C[C@@H]2CC[C@H]1N2C(=O)NCc1ccc(N(C)C)cc1 ?
BAZ2B block: 10µM*; L3MBTL1 block: inconclusive; JMJD2A Tudor: 20µM*; G9a block: -7%[2.33 µM]; HP1b chromo inh: inconclusive

How did N#CCCn1cc(C=C2C(=O)NC(=O)NC2=O)c(-c2ccccc2)n1 do in these assays?
BAZ2B block: 4%; L3MBTL1 block: -7%; JMJD2A Tudor: 2%; G9a block: inconclusive; Sfp inh: -24%; HP1b chromo inh: 59%

Results for CCOC(=O)c1ccc(N2C(=O)c3n[nH]c(-c4cccs4)c3C2c2ccc(C(C)(C)C)cc2)cc1 (centres undefined) ?
JMJD2A Tudor: inconclusive; G9a block: inconclusive; HP1b chromo inh: -4%

What do the screens show for `COc1cc2c(c(OC)c1OC)-c1ccc(O)c(=O)cc1[C@@H](N)CC2`?
BAZ2B block: 5%; L3MBTL1 block: -5%; JMJD2A Tudor: 79µM*; G9a block: -2%[12.7 µM]; HP1b chromo inh: 52%

Bioassay records as filed in PubChem.
